Results as given in PubChem BioAssay.
Active and inactive are the calls of the source.

Key:
[1] = E. coli DRC41 culture turbidity changes, primary screen, E. coli filamentation inducer project, strain DRC41, OD650, 48 h (AID 1152);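 note: E. coli MC1000 strain DRC41 lacking acrAB efflux pump and sulA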; details: E. coli DRC41 (acrAB sulA), higher = more signal, called active from +8 up or from −8 down
[2] = small-molecule binders of probe aLefty1, primary screen, biochemical, small-molecule microarray, 635/667 nm fluorescence (AID 1153); details: higher = more signal;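 note: score merges spot fluorescence with signal-to-noise ratio from the scanned slide images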
[3] = PSAC antagonists in infected red cells, primary screen, cell-based, P. falciparum Indochina, OD700, 1 h (AID 1154); details: P. falciparum Indochina infected RBC osmotic lysis, higher = more signal, called active from +8 up or from −8 down
[4] = PSAC antagonists in infected red cells, primary screen, cell-based, P. falciparum Indochina, OD700, 2 h (AID 1155);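 note: lysis reports solute entry through the parasite surface anion channel PSAC; channel blockers reduce lysis of infected cells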; details: P. falciparum Indochina infected erythrocytes, osmotic lysis OD700; higher = more signal, called active from +8 up or from −8 down
[5] = osmotic lysis modulators in infected erythrocytes, primary screen, PSAC antagonist project, cell-based, P. falciparum Indochina, OD700, 3 h (AID 1156); details: higher = more signal, called active from +8 up or from −8 down
[6] = PSAC antagonists in infected red cells, primary screen, cell-based, P. falciparum Indochina, OD700, 18 h (AID 1157); details: P. falciparum Indochina infected erythrocytes, osmotic lysis OD700, 18 h; higher = more signal, called active from +8 up or from −8 down
[7] = modulators of S6 phosphorylation in cells, primary screen, cell-based, A549, cytoblot, luminescence, serum-stimulated (AID 1158); details: A549 phospho-S6 cytoblot, 5 h, higher = more signal;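 note: serum-stimulated A549 lung adenocarcinoma cells; signal is phosphorylated S6 detected by cytoblot immunostaining with HRP secondary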
[8] = biological target: NADPH oxidase 2 (Homo sapiens) (UniProt P04839); test: NOX2-dependent H2O2 signal modulators, primary screen, NOX inhibitor project, cell-based, HEK293-NOX2, PMA-stimulated, Amplex Red fluorescence (AID 1159); details: 45 min, higher = more signal, called active from +8 up or from −8 down; note: test concentration not given here
Chain of NADPH oxidase 2 (Homo sapiens) (P04839 whole entry, looked up): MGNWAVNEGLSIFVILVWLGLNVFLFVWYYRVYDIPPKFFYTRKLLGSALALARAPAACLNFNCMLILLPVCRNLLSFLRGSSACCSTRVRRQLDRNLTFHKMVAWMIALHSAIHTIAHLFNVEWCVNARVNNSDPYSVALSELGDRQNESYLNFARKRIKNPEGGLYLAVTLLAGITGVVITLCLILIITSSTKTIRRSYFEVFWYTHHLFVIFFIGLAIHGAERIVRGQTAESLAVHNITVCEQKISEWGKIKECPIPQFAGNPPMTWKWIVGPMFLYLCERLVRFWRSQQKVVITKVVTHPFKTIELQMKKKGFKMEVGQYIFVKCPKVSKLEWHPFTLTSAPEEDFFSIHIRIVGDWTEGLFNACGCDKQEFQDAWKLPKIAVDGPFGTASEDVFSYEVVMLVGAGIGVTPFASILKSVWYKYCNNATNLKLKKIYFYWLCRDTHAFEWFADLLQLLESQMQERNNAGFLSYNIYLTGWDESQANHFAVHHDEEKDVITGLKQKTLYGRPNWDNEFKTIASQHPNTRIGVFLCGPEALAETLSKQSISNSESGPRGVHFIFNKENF

[9] = biological target: NADPH oxidase 4 (Homo sapiens) (UniProt Q9NPH5); test: NOX4-dependent H2O2 signal modulators, primary screen, NOX inhibitor project, cell-based, HEK293-NOX4, tetracycline-induced, Amplex Red fluorescence (AID 1160); details: 45 min, higher = more signal, called active from +8 up or from −8 down
Chain of NADPH oxidase 4 (Homo sapiens) (Q9NPH5 whole entry, looked up): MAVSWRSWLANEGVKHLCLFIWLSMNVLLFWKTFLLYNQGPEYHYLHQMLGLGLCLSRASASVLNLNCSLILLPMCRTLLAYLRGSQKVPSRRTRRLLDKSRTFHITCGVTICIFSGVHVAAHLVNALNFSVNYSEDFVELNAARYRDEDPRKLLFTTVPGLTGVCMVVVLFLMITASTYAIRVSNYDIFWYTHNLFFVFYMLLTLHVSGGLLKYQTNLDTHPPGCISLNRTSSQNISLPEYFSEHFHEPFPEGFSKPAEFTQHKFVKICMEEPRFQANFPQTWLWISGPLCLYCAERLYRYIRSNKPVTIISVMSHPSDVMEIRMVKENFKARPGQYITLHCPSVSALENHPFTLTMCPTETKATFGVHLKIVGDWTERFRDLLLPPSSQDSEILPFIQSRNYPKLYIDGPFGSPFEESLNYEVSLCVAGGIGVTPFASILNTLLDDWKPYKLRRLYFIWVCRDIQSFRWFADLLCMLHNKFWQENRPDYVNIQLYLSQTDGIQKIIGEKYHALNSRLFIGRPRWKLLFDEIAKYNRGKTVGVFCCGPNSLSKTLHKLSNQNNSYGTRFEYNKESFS

[10] = biological target: NADPH oxidase 5 (Homo sapiens) (UniProt Q96PH1); test: NOX5-dependent H2O2 signal modulators, primary screen, NOX inhibitor project, cell-based, HEK293-NOX5, Amplex Red fluorescence (AID 1161); details: HEK293-NOX5, ionomycin, 45 min, higher = more signal
Chain of NADPH oxidase 5 (Homo sapiens) (Q96PH1 whole entry, looked up): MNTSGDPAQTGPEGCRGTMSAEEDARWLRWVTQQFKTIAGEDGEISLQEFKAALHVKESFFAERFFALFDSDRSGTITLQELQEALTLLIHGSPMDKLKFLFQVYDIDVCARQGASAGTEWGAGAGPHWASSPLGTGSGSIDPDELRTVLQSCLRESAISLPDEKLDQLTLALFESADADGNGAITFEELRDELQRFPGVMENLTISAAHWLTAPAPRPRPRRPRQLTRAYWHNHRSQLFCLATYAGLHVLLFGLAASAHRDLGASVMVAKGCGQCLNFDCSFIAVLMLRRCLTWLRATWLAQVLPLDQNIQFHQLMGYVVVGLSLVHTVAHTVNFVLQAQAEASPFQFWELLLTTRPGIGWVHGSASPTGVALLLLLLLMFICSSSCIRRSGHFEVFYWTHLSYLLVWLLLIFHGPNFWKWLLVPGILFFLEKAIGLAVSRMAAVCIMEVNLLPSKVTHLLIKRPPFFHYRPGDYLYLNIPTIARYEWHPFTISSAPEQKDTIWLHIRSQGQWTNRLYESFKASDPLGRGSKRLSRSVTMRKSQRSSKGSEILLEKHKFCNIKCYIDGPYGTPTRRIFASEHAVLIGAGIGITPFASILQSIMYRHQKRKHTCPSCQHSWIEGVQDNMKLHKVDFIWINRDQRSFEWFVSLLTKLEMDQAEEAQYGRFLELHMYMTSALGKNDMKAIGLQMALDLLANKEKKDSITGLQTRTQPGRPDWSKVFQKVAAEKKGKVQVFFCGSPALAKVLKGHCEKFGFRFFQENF

[11] = A549 cell viability effects, profiling panel, calcein-AM fluorescence, 48 h, basal (AID 1162); details: higher = more signal; note: test concentration not given here
[12] = adipocyte viability effects, profiling panel, cell-based, 3T3-L1 adipocytes, calcein-AM fluorescence, 48 h, basal (AID 1163); details: 3T3-L1 adipocytes viability, higher = more signal; note: test concentration not given here
[13] = HepG2 cell viability effects, profiling panel, calcein-AM fluorescence, 48 h, basal (AID 1164); details: higher = more signal; note: test concentration not given here
[14] = MM1S cell viability effects, profiling panel, calcein-AM fluorescence, 48 h, basal (AID 1165); details: higher = more signal;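 note: viability of MM1S multiple myeloma cells under basal unstimulated conditions; test concentration not given here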
[15] = basal RPMI8226 viability, no added stimulus, profiling panel, cell-based, calcein-AM fluorescence, 48 h, PK04 Diversity Set (AID 1166); details: RPMI8226 myeloma viability, higher = more signal;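 note: cells grown under basal conditions without added stimulus; test concentration not given here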
[16] = basal HepG2 mitochondrial membrane potential changes, profiling panel, cell-based, JC-1 fluorescence, 24 h, 100 nL compound (AID 1167); details: higher = more signal; note: test concentration not given here
[17] = basal 3T3-L1 adipocyte mitochondrial potential changes, profiling panel, cell-based, JC-1 fluorescence, 3T3-L1 adipocytes, 24 h, 100 nL compound (AID 1168); details: JC-1 mitochondrial fluorescence, higher = more signal, called active from +8 up or from −8 down; note: test concentration not given here
[18] = basal RPMI8226 mitochondrial membrane potential changes, profiling panel, cell-based, JC-1 fluorescence, 24 h, 100 nL compound (AID 1169); details: RPMI8226 myeloma, JC-1 mitochondrial potential fluorescence, higher = more signal; note: test concentration not given here
[19] = basal MM1S mitochondrial membrane potential changes, profiling panel, cell-based, JC-1 fluorescence, 24 h, 100 nL compound (AID 1170); details: higher = more signal; note: test concentration not given here
[20] = A549 lung cancer cell viability effects, profiling panel, resazurin fluorescence, 24 h, PK04 Diversity Set (AID 1171); details: higher = more signal, called active from +8 up or from −8 down; note: test concentration not given here

SMILES	z-score [1]	composite z-score [2]	z-score [3]	z-score [4]	z-score [5]	z-score [6]	z-score [7]	z-score [8]	z-score [9]	z-score [10]	z-score [11]	z-score [12]	z-score [13]	z-score [14]	z-score [15]	z-score [16]	z-score [17]	z-score [18]	z-score [19]	z-score [20]
C=CC[C@@]1(C(=O)N2CCCCC2)N=C(c2ccc(OCCCO)cc2)O[C@@H]1c1ccccc1N=[N+]=[N-]	0.432 (inactive)	0.407	31.2 (active)	27.2 (active)	1.27 (inactive)	6.5 (inactive)	0.995	-1.67 (inactive)	0.378 (inactive)	-1.88	-0.637	2.03	-0.441	-1.23	-2.71	1.02	1.21 (inactive)	-0.982	-1.66	-1.5 (inactive)
CO[C@H]1O[C@H](CO)[C@@H](OC(=O)Nc2ccc(Br)cc2)[C@@H]2OC(=O)[C@H](Cc3cccc(Br)c3)C/C=C/C[C@@H](Cc3cccc(Br)c3)C(=O)O[C@@H]12	1.7 (inactive)	-0.007	2.13 (inactive)	0.623 (inactive)	-0.147 (inactive)	0.951 (inactive)	0.0914	-1.42 (inactive)	-0.686 (inactive)	0.0667	0.193	0.461	0.31	-1.37	-0.228	-0.741	1.78 (inactive)	-0.209	-0.456	-2.1 (inactive)
O=C(O)[C@H]1C[C@H]2C(=O)N3CCC[C@H]3C(=O)N2[C@H]1c1ccc(O)cc1	0.852 (inactive)	-0.121	1.9 (inactive)	0.0196 (inactive)	-6.59 (inactive)	0.104 (inactive)	-0.275	0.583 (inactive)	0.16 (inactive)	0.932	0.835	0.469	0.0504	-0.8	0.0046	1.38	-0.0658 (inactive)	-0.703	-0.22	0.799 (inactive)
O=C1NC(=O)C2C1C=CC(C(O)c1ccc(I)cc1)N2Nc1ccccn1 (stereo not given)	-1.29 (inactive)	0.0701	1.41 (inactive)	0.698 (inactive)	0.0388 (inactive)	0.729 (inactive)	-0.779	-1.16 (inactive)	-2.82 (inactive)	-2.2	-0.0915	-0.891	-0.145	-0.619	-0.566	-1.35	-0.47 (inactive)	0.537	-0.0562	-0.107 (inactive)
COC(=O)[C@@]1(Cc2ccc(OC)cc2)[C@H]2c3cc(C(=O)N(C)C)n(Cc4ccc(C(F)(F)F)nc4)c3C[C@H]2CN1C(=O)c1ccccc1	-0.346 (inactive)	0.301	0.622 (inactive)	0.315 (inactive)	-0.106 (inactive)	0.471 (inactive)	-0.154	0.152 (inactive)	-1.26 (inactive)	-1.13	0.212	-0.624	0.106	-0.589	-0.782	0.117	-0.29 (inactive)	0.0192	-1.03	0.248 (inactive)
O=C1OCCC=C[C@H]2OC34C=CCN(CCN5CCOCC5)C(=O)[C@H]3N(CCCCCO)C(=O)[C@@H]4C12 (stereo not given in full)	0.725 (inactive)	-0.103	2.61 (inactive)	0.535 (inactive)	2.32 (inactive)	0.305 (inactive)	-0.0483	0.855 (inactive)	0.393 (inactive)	1.85	0.478	0.0858	1.02	-0.0119	0.218	0.575	0.172 (inactive)	-0.152	-0.355	0.203 (inactive)
CC(C)[Si](C#CCCCC#N)(Oc1ccccc1Br)C(C)C	-0.4 (inactive)	-0.104	0.614 (inactive)	1.01 (inactive)	-0.494 (inactive)	0.823 (inactive)	-0.49	-0.273 (inactive)	-0.161 (inactive)	-0.18	0.551	-0.924	0.235	-0.887	-0.181	-0.247	-0.183 (inactive)	-0.756	0.2	-0.0106 (inactive)
COc1ccc(C#Cc2ccc3c(c2)[C@]2(C(=O)N3)[C@H](c3ccc(O)cc3)N3[C@H](c4ccccc4)[C@H](c4ccccc4)OC(=O)[C@H]3[C@@H]2C(=O)N2CCc3cc(OC)c(OC)cc3C2)cc1	-0.291 (inactive)	0.156	0.276 (inactive)	0.312 (inactive)	-0.205 (inactive)	0.196 (inactive)	-0.0494	1.12 (inactive)	0.579 (inactive)	-0.568	-0.258	-0.817	-0.0752	-0.405	-2.87	-0.458	2.25 (inactive)	-0.727	-0.418	-0.565 (inactive)
COc1ccc([Si](C)(C)[C@H]2[C@H](CCn3cc([C@H](O)c4ccccc4)nn3)O[C@@]3(C(=O)N(C)c4ccccc43)[C@@H]2C)cc1	0.294 (inactive)	0.573	5.08 (inactive)	1.5 (inactive)	0.56 (inactive)	0.866 (inactive)	0.334	-0.0243 (inactive)	0.0296 (inactive)	-1.24	0.239	-0.233	0.132	-0.615	-1.79	-0.602	0.331 (inactive)	-1.16	-0.396	0.32 (inactive)
COC(=O)c1c2oc(c1C(=O)OC)C(=O)N[C@@H](C(C)C)Cn1cc(nn1)C1(CCCCC1)NC(=O)N[C@H](CO)CC2	2.15 (inactive)	-0.146	1.1 (inactive)	0.782 (inactive)	0.144 (inactive)	0.36 (inactive)	0.223	0.644 (inactive)	0.758 (inactive)	-0.124	1.31	-0.32	0.0744	-0.11	0.823	1.62	0.024 (inactive)	-0.159	0.3	1.15 (inactive)
